Data on four compounds can be found in PubChem BioAssay.

A short description of assay [1]: liver-stage malaria parasite growth inhibition, primary screen, cell-based, HepG2, luciferase luminescence, HepG2 viability (AID 624349).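 Further: 100% = mean of DMSO negative control wells on the same plate.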 Conditions: P. berghei liver stage in HepG2, luciferase luminescence, concentration not given here; parasite load remaining: stronger effect = lower value; viability: measured here: HepG2 viability without parasites.
The nature of assay [2]: stimulators of nuclear beta-catenin in C2C12, primary screen, imaging, WNT3A-conditioned medium, mouse C2C12, NPC library (AID 1117326; in the data active means nuclear beta-catenin stimulation mostly above about 4.2%, no sharp cut-off; inactive means mostly below about 10%). Conditions: stronger effect = higher value.
A short description of assay [3]: stimulators of insulin release from INS-1E, primary screen, cell-based, 5 mM glucose, NPC library (AID 1117329;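 active means compound raises insulin release from rat beta cells at 5 mM glucose, no numeric limit stated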). Conditions: rat INS-1E insulin secretion, at 10 µM, stronger effect = higher value.
Assay [4] is described as follows: growth inhibition of GSK3B-pretreated HCT116 cells – cell-based, CellTiter-Glo, 0.2 to 20 µM (AID 1117336;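 active means compounds lowering colon cancer cell viability after pretreatment blocking the GSK3B kinase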). Particulars: HCT116 viability after GSK3B inhibitor, at 20 µM, stronger effect = higher value.
Assay [5] in a line: inhibition of endothelial tube formation, primary screen, imaging, VEGF stimulated, CD31 staining, tube area, NPC library (AID 1117340;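 active means compound that reduces growth-factor-driven endothelial tube area in a mixed cell culture, no cutoff stated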). Particulars: VEGF-stimulated ADSC/ECFC co-culture, at 10 µM, stronger effect = higher value.
The nature of assay [6]: glucagon-like peptide 1 release enhancers, primary assay, NCI-H716 cell line, NPC library (AID 1117341;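 active means compound raises GLP1 secretion from the human gut endocrine cells, with no numeric limit stated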). Conditions: NCI-H716 cells, at 10 µM, stronger effect = higher value.
A short description of assay [7]: HCT116 colon cancer cell growth inhibition, primary screen, CellTiter-Glo luminescence, NPC library (AID 1117342;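 active means compounds that lower survival of HCT116 colon cancer cells in the luminescence readout, no numeric limit stated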). Conditions: at 20 µM (top of the series).
The nature of assay [8]: CellTiter-Glo luminescent readout of SW480 viability loss, NPC library primary (AID 1117343;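 active means compounds that lower viability of the colon cancer cells in the luminescence readout, with no numeric limit stated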). Particulars: CellTiter-Glo luminescence; at 20 µM (top of the series).
The nature of assay [9]: decreased DLD-1 cellular survival, CellTiter-Glo luminescent readout, NPC compound collection, primary HTS (AID 1117346;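 active means compounds that lower survival of DLD-1 colon cancer cells in the luminescence readout, no cutoff given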). Conditions: DLD-1 viability, CellTiter-Glo luminescence; at 20 µM (top of the series).
The target of assay [10] is 6-phosphogluconate dehydrogenase, decarboxylating (Homo sapiens) (UniProt P52209). Description: 6PGD enzyme inhibitors, primary screen, biochemical, human, recombinant enzyme, NADPH absorbance (AID 1159550;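 active means at least 20% inhibition of 6-phosphogluconate dehydrogenase activity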). Particulars: recombinant 6PGD, NADPH absorbance 341 nm; at 10 µM; stronger effect = higher value.
Chain of 6-phosphogluconate dehydrogenase, decarboxylating (Homo sapiens) (P52209 whole entry, looked up): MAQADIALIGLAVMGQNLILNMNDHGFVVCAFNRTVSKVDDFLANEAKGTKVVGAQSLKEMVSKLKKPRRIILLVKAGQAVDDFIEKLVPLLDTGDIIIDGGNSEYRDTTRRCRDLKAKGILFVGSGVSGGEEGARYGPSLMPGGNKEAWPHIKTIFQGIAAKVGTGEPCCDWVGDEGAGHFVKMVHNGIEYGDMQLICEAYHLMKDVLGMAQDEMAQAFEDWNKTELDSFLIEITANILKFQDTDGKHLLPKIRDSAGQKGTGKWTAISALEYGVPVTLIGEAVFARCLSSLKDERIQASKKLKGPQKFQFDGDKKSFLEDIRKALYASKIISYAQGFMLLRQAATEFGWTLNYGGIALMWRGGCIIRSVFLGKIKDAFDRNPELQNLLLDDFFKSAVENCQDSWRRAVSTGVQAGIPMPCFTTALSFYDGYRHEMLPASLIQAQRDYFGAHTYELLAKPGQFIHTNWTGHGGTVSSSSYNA
The nature of assay [11]: differential killing of epithelial or mesenchymal cells, primary screen, imaging, PC-3E GFP, TEM4-18 mCherry, co-culture (AID 1345086;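 active means compounds killing one labelled cell type while sparing the other, by normalised counts and ratio limits, not self-fluorescent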;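 on all read-outs here: cells exposed to compound for 72 h before imaging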;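 on red/green cell ratio (normalised): normalised mesenchymal count divided by normalised epithelial count so high means epithelial killing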). Conditions: imaging cell counts, at 1 µM; for red/green cell ratio (normalised): actives lie on both sides.
The nature of assay [12]: sensitizers of A549 cells to miR-34 induction, primary screen, imaging, A549 dox-inducible miR-34, nuclei and caspase counts (AID 1347080;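 active means compounds whose cell count with miR-34 switched on is under 0.7 times the count with it off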). Conditions: A549 miR-34 inducible, Hoechst nuclei count, 48 h.
A short description of assay [13]: survival rescue of mitochondrial mutant cells in low glucose, primary screen, MELAS cybrids, Rieske KO mouse fibroblasts, CellTiter-Glo (AID 1508586;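 active means mean z-score across replicates of 1.96 or higher in either the MELAS or the Rieske mutant cell line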;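 further: z relative to plate mean and SD of compound and empty wells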).
Assay [14] addresses NAD(+) hydrolase SARM1 (Homo sapiens) (UniProt Q6SZW1). Description: SARM1 TIR NADase inhibitors, cell lysate, NAD-Glo luminescence (AID 1508614;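 active means compound whose remaining NAD level is above about 45 nM, limit read from the data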). Particulars: SAM-TIR HEK293T lysate NADase, at 1 µM, stronger effect = higher value.
For assay [15], the target named is Mitogen-activated protein kinase 7 (Homo sapiens) (UniProt Q13164). Description: ERK5 transactivation activators in reporter cells, primary screen, cell-based, HTS (AID 1508626;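 active means luciferase signal above three times the same-plate solvent-only control wells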;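 further: luciferase driven by Gal4-ERK5 fusion binding five Gal4 sites before minimal TATA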). Particulars: HeLa Gal4-ERK5 transactivation, 18 h, at 5 µM, stronger effect = higher value.
Chain of Mitogen-activated protein kinase 7 (Homo sapiens) (Q13164 whole entry, looked up, the tested form may be a part): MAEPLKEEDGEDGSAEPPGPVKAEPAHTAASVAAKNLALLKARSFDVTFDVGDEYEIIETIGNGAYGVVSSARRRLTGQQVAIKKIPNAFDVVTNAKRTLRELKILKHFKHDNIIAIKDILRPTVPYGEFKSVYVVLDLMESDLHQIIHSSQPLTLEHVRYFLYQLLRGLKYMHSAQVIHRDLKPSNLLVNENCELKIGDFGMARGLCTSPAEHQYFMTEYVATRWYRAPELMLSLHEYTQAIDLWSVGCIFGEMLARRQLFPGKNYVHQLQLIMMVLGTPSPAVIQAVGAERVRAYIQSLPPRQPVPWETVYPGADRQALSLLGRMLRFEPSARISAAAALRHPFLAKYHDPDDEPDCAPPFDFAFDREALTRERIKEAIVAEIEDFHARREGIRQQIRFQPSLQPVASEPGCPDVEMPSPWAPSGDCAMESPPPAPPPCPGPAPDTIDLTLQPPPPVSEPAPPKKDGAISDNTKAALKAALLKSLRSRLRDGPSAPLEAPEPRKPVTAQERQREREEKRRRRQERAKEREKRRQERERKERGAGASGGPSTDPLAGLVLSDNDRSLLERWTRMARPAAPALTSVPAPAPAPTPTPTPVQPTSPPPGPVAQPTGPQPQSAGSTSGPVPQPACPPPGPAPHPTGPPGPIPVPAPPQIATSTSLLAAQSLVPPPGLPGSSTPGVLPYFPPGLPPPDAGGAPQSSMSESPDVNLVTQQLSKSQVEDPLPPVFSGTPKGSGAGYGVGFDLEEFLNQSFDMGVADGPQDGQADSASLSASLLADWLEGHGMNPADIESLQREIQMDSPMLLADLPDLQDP
A short description of assay [16]: suppressors of polyQ aggregation in yeast, 75Q-TubU reporter (AID 1593). Conditions: Yeast 75Q polyglutamine aggregation reporter.
Assay [17] is described as follows: inhibitors of mitochondrial cytochrome c release, biochemical, purified mitochondria (AID 1603).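 Further: mouse liver mitochondria challenged with calcium chloride; signal normalized to the plate average as 100%.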 Conditions: stronger effect = lower value.
A short description of assay [18]: inhibitors of polyQ protein aggregation (AID 1604). Particulars: polyglutamine-induced protein aggregation inhibition assay; stronger effect = higher value; tested at 2.5 µM.
Assay [19] relates to Aerobactin synthetase IucA (Klebsiella pneumoniae hvKP1). Description: Biochemical IucA enzyme inhibition primary screen of the Spectrum library (AID 1346200; call rule not given here;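 further: 100% = wells without compound and 0% = wells lacking enzyme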). Conditions: malachite green pyrophosphate, A620, at 8 µM, stronger effect = lower value.
Where [20] appears, read: measured here: epithelial PC-3E GFP cell survival.
The mark [21] stands for this setting: measured here: mesenchymal TEM4-18 mCherry cell survival.
[22] abbreviates: measured here: relative caspase fold change +Dox/-Dox.
The mark [23] stands for this setting: measured here: total cells with miR-34 induction, stronger effect = lower value.
The mark [24] stands for this setting: measured here: total cells without miR-34 induction.
Where [25] appears, read: MELAS cybrid survival, CellTiter-Glo 48 h, stronger effect = higher value.
The mark [26] stands for this setting: Rieske KO mouse fibroblast survival, CellTiter-Glo 72 h.

“And” between values parts separate entries of the source, which are not always exact repeats. Equal entries are not always repeated. The source made the active and inactive calls. Unless noted, no stated cut-off is given here; in the data, active means parasite load remaining mostly below about 12% (no sharp cut-off); inactive means mostly above about 10%.

Chain of NAD(+) hydrolase SARM1 (Homo sapiens) (Q6SZW1 whole entry, looked up, the tested form may be a part): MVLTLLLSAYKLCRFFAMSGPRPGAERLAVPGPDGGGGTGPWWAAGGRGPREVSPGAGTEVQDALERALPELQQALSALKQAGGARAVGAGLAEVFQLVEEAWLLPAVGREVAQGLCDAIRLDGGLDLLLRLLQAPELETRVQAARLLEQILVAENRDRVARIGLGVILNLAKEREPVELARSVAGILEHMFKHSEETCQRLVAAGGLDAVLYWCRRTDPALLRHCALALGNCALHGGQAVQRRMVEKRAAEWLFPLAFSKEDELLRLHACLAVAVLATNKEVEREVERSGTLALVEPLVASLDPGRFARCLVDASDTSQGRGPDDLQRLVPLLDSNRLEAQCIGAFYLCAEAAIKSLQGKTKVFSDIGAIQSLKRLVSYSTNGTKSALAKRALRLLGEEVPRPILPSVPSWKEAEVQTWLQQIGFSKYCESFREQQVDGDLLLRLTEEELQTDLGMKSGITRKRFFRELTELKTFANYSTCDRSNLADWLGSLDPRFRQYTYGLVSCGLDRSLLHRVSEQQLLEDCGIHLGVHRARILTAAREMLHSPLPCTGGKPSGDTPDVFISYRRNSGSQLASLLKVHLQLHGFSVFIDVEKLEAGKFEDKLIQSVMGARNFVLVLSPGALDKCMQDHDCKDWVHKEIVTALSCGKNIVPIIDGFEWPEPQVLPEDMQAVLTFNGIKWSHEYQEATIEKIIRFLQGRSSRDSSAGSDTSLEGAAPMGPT

`CC(=O)NC1CCSC1=O` (stereo not given): the parasite load remaining in assay [1] is 132% (inactive). Also, in assay [1], the viability is 109%. The nuclear beta-catenin stimulation in [2] (at 10 µM) was 2.9% (inactive); in assay [2] (stimulation, at 2 µM), 3%. Also, the insulin secretion stimulation in [3] was 0.7% (inactive). For the same compound, the viability decrease in assay [4] was -1% (inactive). Further, the tube area decrease in [5] was 8% (inactive). Further, the GLP1 secretion stimulation in assay [6] was -0.5% (inactive). The inhibition of viability in [7] was -4.73% (inactive). Besides, the viability decrease (inhibition) in assay [8] was 12.1% (inactive); in [9], -3.7% (inactive). Besides, the inhibition in [10] was 18.8% (inactive). Besides, in assay [11], the red/green cell ratio (normalised) was 0.96 (inactive). Further, the normalised cell number in assay [11] (setting [20]) was determined as 1.05; in [11] (setting [21]), 1.02. Besides, the fold change in [12] (stronger effect = lower value) was 0.927 (inactive); in assay [12] (setting [22]), 0.928. Also, the cell count turned out to be 7880 in assay [12] (setting [23]) and 8510 in [12] (setting [24]). The z-score was -0.207 (inactive) in assay [13] (setting [25]) and -0.982 in assay [13] (setting [26]). Moreover, the remaining NAD in assay [14] was 10 nM (inactive). In assay [15], the luciferase signal is 52 AU (inactive).
Regarding `C[C@H]1O[C@@H](O[C@H]2[C@@H](O)C[C@H](O[C@H]3[C@@H](O)C[C@H](O[C@H]4CC[C@@]5(C)[C@H](CC[C@@H]6[C@@H]5CC[C@]5(C)[C@@H](C7=CC(=O)OC7)CC[C@]65O)C4)O[C@@H]3C)O[C@@H]2C)C[C@H](O)[C@@H]1O`, the nuclear beta-catenin stimulation was 1.3% (inactive) in assay [2] (at 10 µM) and 1.9% in assay [2] (stimulation, at 2 µM). For the same compound, in assay [3], the insulin secretion stimulation was 0.25% (inactive). The viability decrease in assay [4] is 84.5% (active). The tube area decrease in assay [5] is 112% (active). The GLP1 secretion stimulation in [6] was 11.6% (inactive). Also, in assay [7], the inhibition of viability was 61.8% (active). Moreover, the viability decrease (inhibition) is 75.8% (active) in assay [8] and 84.5% (active) in [9]. In assay [10], the inhibition was -0.54% (inactive). For the same compound, the remaining NAD in [14] is 10 nM (inactive). In assay [15], the luciferase signal is 24 AU (inactive).
On to `CCC1(CC)C(=O)C=CNC1=O`, for which, in assay [16], the score was 0.96 and 1.19. Further, the cytochrome c release ratio in assay [17] was 1.06 and 0.67. Further, the inhibition of aggregation in [18] was 63.5% and 88.5%. Further, in assay [1], the parasite load remaining is 98.5% (inactive) and 80.5% (inactive). Also, the viability in assay [1] was 103% and 91.2%. Besides, the nuclear beta-catenin stimulation in assay [2] (at 10 µM) was -0.7% (inactive); in [2] (stimulation, at 2 µM), -1.5%. Also, in assay [3], the insulin secretion stimulation is 0.8% (inactive). For the same compound, in assay [4], the viability decrease is -18% (inactive). Further, the tube area decrease in assay [5] is -3.8% (inactive). Also, the GLP1 secretion stimulation in [6] was -1.4% (inactive). Moreover, the inhibition of viability in assay [7] is -8.6% (inactive). Further, the viability decrease (inhibition) in assay [8] is 4.3% (inactive); in assay [9], -15.1% (inactive). Further, in assay [10], the inhibition was 8.27% (inactive). The red/green cell ratio (normalised) in assay [11] is 0.86 (inactive). Besides, the normalised cell number in assay [11] (setting [20]) worked out at 1.13; in assay [11] (setting [21]), 0.97. The activity remaining in assay [19] is 115% (inactive). Besides, the fold change in assay [12] (stronger effect = lower value) was 0.859 (inactive); in assay [12] (setting [22]) it was 1.13. The cell count in assay [12] (setting [23]) turned out to be 8380; in assay [12] (setting [24]), 9750. The z-score in assay [13] (setting [25]) is 0.0321 (inactive); in assay [13] (setting [26]), -1.05. Besides, in assay [14], the remaining NAD was 10 nM (inactive). Besides, in assay [15], the luciferase signal is 36 AU (inactive).
In assay [16], `Oc1cccc2cccnc12` gave a score of 0.03. Further, the cytochrome c release ratio in assay [17] is 0.94. In assay [18], this compound registered an inhibition of aggregation of 83.3%. Also, the parasite load remaining in assay [1] was 64.5% (inactive) and 25.4% (inactive). Further, the viability in [1] was 53.5% and 57.1%. In addition, the nuclear beta-catenin stimulation in assay [2] (at 10 µM) is 6.4% (inactive); in assay [2] (stimulation, at 2 µM), 0.8%. In assay [3], the insulin secretion stimulation is -1% (inactive). For the same compound, in [4], the viability decrease is -3.1% (inactive). In addition, the tube area decrease in assay [5] was -4.7% (inactive). Moreover, the GLP1 secretion stimulation in assay [6] was 81.5% (active). Moreover, the inhibition of viability in [7] is 8.1% (inactive). Further, the viability decrease (inhibition) in assay [8] is 68.4% (active); in assay [9], 53.9% (active). Moreover, in assay [11], the red/green cell ratio (normalised) was 1.03 (inactive). Further, the normalised cell number in assay [11] (setting [20]) was 0.9; in assay [11] (setting [21]) it was 0.93. For the same compound, the activity remaining in assay [19] was 111% (inactive). The fold change in assay [12] (stronger effect = lower value) is 0.857 (inactive); in assay [12] (setting [22]) it was 0.864. Further, the values for the cell count in [12] (setting [23]) and in [12] (setting [24]) were 8140 and 9500, respectively. In addition, the remaining NAD in [14] is 10 nM (inactive).
